PubChem BioAssay AID1259343 (VanderVen Lab, College of Veterinary Medicine, Cornell …, 2017)
The campaign covered roughly 6,200 compounds. About 2,900 (47%) were called active. So high a share suggests a set chosen from earlier hits. This is one part of the list. Values without a mark were called inactive. No stated cut-off is given here; in the data, active means inhibition above about 50%; inactive means the rest.

Experiment: Mycobacterium tuberculosis growth inhibition, primary screen (AID 1259343)
Settings: inhibition: at 10 µM, active compounds read high; outcome: 10 uM
In the case of `CC(=O)Nc1ccc(OC/C=C/c2ccccc2)cc1`, the inhibition is reported as 87.3% (active).
In the case of `Cn1c(=NN=C2CC3CC=CC23)sc2ccccc21` (stereo unspecified), the inhibition is reported as 102% (active).
With `O=C1CSC(=NN=Cc2cc(Br)ccc2O)N1` the inhibition was 102% (active).
In the case of `O=C(C1CCC1)N1CCC(Cc2ccc(C(F)(F)F)cc2)CC1`, the inhibition is reported as 83.6% (active).
In the case of `CCOc1ccc2ccccc2c1C(=O)Nc1cc(C)nn1-c1nc(CC)cc(=O)[nH]1`, the inhibition is reported as 101% (active).
For `O=C(O[C@@H]1Cc2c(O)cc(O)cc2O[C@@H]1c1ccc(O)c(O)c1)c1cc(O)c(O)c(O)c1`, the inhibition was 78.4% (active).
For `CC(=NNc1ncnc2sc(C)c(C)c12)c1ccc(Cl)s1`, the inhibition was 47.1%.
With `COC(=O)CSc1nnc(N2CCN(c3ccccc3)CC2)s1` the inhibition was 75.5% (active).
`CCN=c1scc(-c2ccco2)n1N=Cc1ccc2c(c1)OCO2` gave an inhibition of 23.9%.
With `CCc1ccc(-c2cc(C(=O)N=Nc3c(O)[nH]c4ccccc34)[nH]n2)cc1` the inhibition was 18.3%.
Work on `O=C(Nc1ncc(-c2ccccc2)s1)OCC(F)(F)F` yielded an inhibition of 0.3%.
Work on `S=c1oc(-c2cccc(Cl)c2)nn1CN1CCC(c2nnc3ccccn23)CC1` yielded an inhibition of 22.7%.
For `N#Cc1ccc(NC2CCN(c3ncccn3)CC2)cc1C(F)(F)F`, the inhibition was 26.1%.
In the case of `N=C1C2=C3Sc4ccccc4N3CCCC2=NN1c1ccc(Cl)cc1`, the inhibition is reported as 13.7%.
In the case of `CN(C(=O)/C=C/c1ccc([N+](=O)[O-])s1)c1ccccc1`, the inhibition is reported as 6.56%.
For `c1ccc(N2CCCC2)c(CNc2nc3ccccc3o2)c1`, the inhibition was 34.1%.
In the case of `CC(Nc1nc(-c2cccs2)nc2ccccc12)C1CCCO1` (stereo unspecified), the inhibition is reported as -41.2%.
Compound `CCc1nc2c(c(=O)c3ccccc3n2C)c(=O)n1CCc1ccccc1` has an inhibition of -31.8%.
Compound `Cc1cc(NC(=O)c2cccn(Cc3ccc(Cl)cc3)c2=O)c2ccccc2n1` has an inhibition of 20.7%.
Work on `Cc1ccc(C)c(OCc2n[nH]c(=S)o2)c1` yielded an inhibition of 21.7%.
`c1ccc(CC(Cc2ccccc2)=NNc2nncc3ccccc23)cc1` showed an inhibition of 9.04%.
In the case of `O=C(c1cc(Br)cc(Br)c1)N1CCCCCC1`, the inhibition is reported as -4.59%.
With `Cc1ccc(NC(=O)CC(=O)N2CCC(C(O)CC(C)C)CC2)cc1Cl` (stereo unspecified) the inhibition was 88.3% (active).
`CCOc1ccc(-c2nc(CN3N=NC4C(=O)N(c5ccc(C)c(Cl)c5)C(=O)C43)c(C)o2)cc1` (stereo unspecified) gave an inhibition of 20.2%.
In the case of `Cn1c(=NN=CC(Br)=Cc2ccccc2)sc2ccccc21`, the inhibition is reported as 88.2% (active).
For `O=C(Nc1ccc(-n2cccc2)cc1)C1=CN2CCN(Cc3cscn3)C(=O)N=C2O1`, the inhibition was 4.33%.
For `O=S(=O)(Nc1cc(Cl)ccc1-n1cncn1)c1ccc(F)cc1`, the inhibition was 66% (active).
In the case of `Cn1cnnc1SCC(=O)Nc1ccc2c(c1)CCC2`, the inhibition is reported as -17.5%.
Work on `O=C(NS(=O)(=O)c1ccc2c(c1)OCCCO2)c1ccc(F)cc1` yielded an inhibition of -7.16%.
For `O=S(=O)(Nc1cc(Cl)ccc1Cl)c1ccc(Cl)cc1`, the inhibition was 64.6% (active).
For `CCCOC(=O)COc1ccc2c(oc(=O)c3ccccc32)c1C`, the inhibition was 84% (active).
In the case of `O=S(=O)(NC1CCCCCC1)c1ccc(Cl)cc1`, the inhibition is reported as 76.5% (active).
In the case of `O=C(NC1CCCC1)c1cc(-c2cccs2)on1`, the inhibition is reported as 93.6% (active).
With `Oc1c(C(c2ccncc2)N2CCOCC2)cc(Cl)c2cccnc12` (stereo unspecified) the inhibition was 101% (active).
For `CCOCCC1(C(=O)Nc2ccc(CC)cc2)CCC1`, the inhibition was 75.8% (active).
With `CCCSc1ncccc1C(=O)Nc1ccc(-c2ccccc2)cc1` the inhibition was 89.9% (active).
With `Cc1c(Br)c(C(F)(F)F)nn1CC(=O)Nc1ccc(Oc2cc([N+](=O)[O-])cc([N+](=O)[O-])c2)cc1` the inhibition was 61.4% (active).
Compound `O=C(c1ccc2ccccc2c1)C1CCCN(S(=O)(=O)Cc2ccccc2)C1` (stereo unspecified) has an inhibition of 23.8%.
With `OC(CCc1ccccc1)C1CCN(Cc2nc(Cc3ccccc3F)no2)CC1` (stereo unspecified) the inhibition was 43.5%.
For `COC(=O)c1ccc(N2CN=C(c3ccc(C)cc3)NC2=S)cc1`, the inhibition was 87.5% (active).
With `OCc1sc(N2CCOCC2)nc1-c1ccccc1` the inhibition was 89.7% (active).
For `Cc1ccc(C(=O)N=c2sccn2Cc2ccc(C(=O)NC(C)c3ccccc3)cc2)cc1` (stereo unspecified), the inhibition was -8.44%.
For `CC(C)c1ccc(-c2nnn(CC(=O)c3ccc(O)cc3)n2)cc1`, the inhibition was 55.7% (active).
In the case of `Cc1cc(=O)[nH]c(-n2nc(C)cc2NC(=O)c2cccc([N+](=O)[O-])c2C)n1`, the inhibition is reported as 100% (active).
For `CS(=O)(=O)NC(=O)c1ccc(Oc2ccc(F)cc2F)cc1`, the inhibition was 72.8% (active).
For `Cn1ccc(C(=O)NCCc2ccc(OCc3ccccc3)cc2)cc1=O`, the inhibition was 65.2% (active).
In the case of `Cc1cccc(-c2ccc(NC(=O)C3CCN(C(=O)c4cscn4)CC3)cc2)c1`, the inhibition is reported as 93% (active).
Work on `CCOC(=O)Cc1cc(=O)n2[nH]c(-c3ccccc3)c(-c3ccccc3)c2n1` yielded an inhibition of 40.6%.
`O=c1c(C2OCC3(CO2)CC2C=CC3C2)coc2ccccc12` (stereo unspecified) showed an inhibition of 35.6%.
With `COc1ccc(C(N)c2csc(Nc3cc(Oc4ccccc4)ncn3)n2)cc1` (stereo unspecified) the inhibition was 58.8% (active).
In the case of `N#Cc1c(F)cccc1N1CCN(c2ccccc2O)CC1`, the inhibition is reported as -21.1%.
For `O=C1NC(c2sc3ccccc3c2Cl)Nc2ccccc21` (stereo unspecified), the inhibition was 28.9%.
With `CCOC(=O)c1cnn(Cc2ccc(C)cc2)c1N` the inhibition was 71.9% (active).
In the case of `O=C(NNc1c(Cl)cc(Cl)cc1Cl)C1CCC1`, the inhibition is reported as 47.8%.
In the case of `O=[N+]([O-])c1ccc(NN=C2C3CC4CC2CC(O)(C4)C3)c([N+](=O)[O-])c1`, the inhibition is reported as 25.5%.
With `Cc1cccn2c(NC(C)(C)CC(C)(C)C)c(-c3cccc(OC(=O)c4cccc5ccccc45)c3)nc12` the inhibition was 9.87%.
For `COC(=O)CCCCCNC(=O)c1cc([N+](=O)[O-])cc([N+](=O)[O-])c1`, the inhibition was 93.7% (active).
With `CCCCCCSC1=C(C#N)C(=O)NC(CO)S1` (stereo unspecified) the inhibition was 98.9% (active).
With `CC(CCc1ccccc1)N=c1c([N+](=O)[O-])nn(-c2ccccc2)n1O` (stereo unspecified) the inhibition was 102% (active).
For `Brc1ccccc1-c1nnc(SCc2ncc(-c3ccccc3)o2)o1`, the inhibition was -4.92%.
Work on `CN(CCCC1CCCC1)C(=O)c1cnon1` yielded an inhibition of 12.9%.
With `CC1CCN(C(=O)CSc2nnc(C(C)Oc3ccc(F)cc3)o2)CC1` (stereo unspecified) the inhibition was -37.3%.
In the case of `Cc1cnc(C)c(N2CCN(Cc3cc(C#CCO)cs3)CC2)n1`, the inhibition is reported as 39%.
In the case of `Cc1cccc(COc2ccc3c(C4CC4)noc3n2)c1`, the inhibition is reported as 56% (active).
For `COc1c(-c2coc3cc4c(cc3c2=O)CC(OC(C)=O)C(C)(C)O4)ccc2c1C=CC(C)(C)O2` (stereo unspecified), the inhibition was 77.7% (active).
With `CCC(=O)OC(C#N)C1=C(Cl)C(=O)c2ccccc2C1=O` (stereo unspecified) the inhibition was 103% (active).
